Compound activity from PubChem.
TDP1 block: inhibitors of human tyrosyl-DNA phosphodiesterase TDP1; AID 485290; hit rate 0.28% among 350,000; Q9NUW8; recombinant TDP1, AlphaScreen DNA substrate cleavage; Potency, µM (top dose mostly 130 µM), for inactives: at the highest dose activity change, negative = inhibition, usual class: inhibitors; note: potency is the fitted concentration of half-maximal effect; % is set by controls: 0 for no effect and ±100 for the full control effect; nearly all actives have a fitted effect of over 40% in size
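Signal: AlphaScreen proximity between streptavidin donor and anti-FITC acceptor beads on intact substrate. Reaction: Tdp1 1 nM, substrate 15 nM final, 5 min RT after 15 min compound preincubation.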
JMJD2A Tudor: inhibitors of human JMJD2A Tudor domain. AlphaScreen JMJD2A-Tudor / H3K4me3 peptide binding. Potency, µM (series often up to 114 µM), inactives show at the top dose activity change, negative = inhibition, most hits filed as inhibitors. hit rate 4.4% among 390,000; note: potency is the fitted concentration of half-maximal effect; % is set by controls: 0 for no effect and ±100 for the full control effect; nearly all actives have a fitted effect of over 50% in size
BAZ2B block: blocks human BAZ2B | Potency, µM (titrated, usually from 114 µM), without a hit: at the highest dose activity change, negative = inhibition, most hits filed as inhibitors | Q9UIF8 | hit rate 4.4% among 360,000 | AlphaScreen BAZ2B-H3K14Ac peptide displacement; note: potency is the fitted concentration of half-maximal effect; % is set by controls: 0 for no effect and ±100 for the full control effect; nearly all actives have a fitted effect of over 60% in size
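AlphaScreen displacement of biotin-H3(5-23)K14Ac peptide (50 nM final) from BAZ2B (50 nM final) in PBS pH 7.4, 0.01% Tween-20; complex preformed 30 min RT, then compounds (top 110 uM) 30 min RT, beads 20 min dark.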
CtBP-E1A blk: blocks the CtBP interaction with E1A; AlphaScreen GST-E1A/His-CtBP binding, 1536-well; hits give low values; activity change, % (no concentration beside the values); hit rate 0.49% among 340,000; AID 651724; in the data active = activity change below about -65%; inconclusive = mostly about -30% to -63%; note: % is set by controls: 0 for no effect and ±100 for the full control effect
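GST-E1A and His-tagged CtBP (125 nM each as 5X stock) were preincubated with pin-transferred compound for 2 h at 37 °C in the dark, then glutathione donor and nickel acceptor beads were added for 1 h before AlphaScreen reading.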
Six1-Eya2 blk: Six1/Eya2 interaction inhibition | AID 651725 | hit rate 0.56% among 360,000 | AlphaScreen GST-Six1/His-Eya2 binding, biochemical; hits give low values | activity change, % (concentration not given with the values); in the data active = activity change below about -65%; inconclusive = mostly about -30% to -63%; note: % is set by controls: 0 for no effect and ±100 for the full control effect
Target sequence (O00167 whole entry, looked up): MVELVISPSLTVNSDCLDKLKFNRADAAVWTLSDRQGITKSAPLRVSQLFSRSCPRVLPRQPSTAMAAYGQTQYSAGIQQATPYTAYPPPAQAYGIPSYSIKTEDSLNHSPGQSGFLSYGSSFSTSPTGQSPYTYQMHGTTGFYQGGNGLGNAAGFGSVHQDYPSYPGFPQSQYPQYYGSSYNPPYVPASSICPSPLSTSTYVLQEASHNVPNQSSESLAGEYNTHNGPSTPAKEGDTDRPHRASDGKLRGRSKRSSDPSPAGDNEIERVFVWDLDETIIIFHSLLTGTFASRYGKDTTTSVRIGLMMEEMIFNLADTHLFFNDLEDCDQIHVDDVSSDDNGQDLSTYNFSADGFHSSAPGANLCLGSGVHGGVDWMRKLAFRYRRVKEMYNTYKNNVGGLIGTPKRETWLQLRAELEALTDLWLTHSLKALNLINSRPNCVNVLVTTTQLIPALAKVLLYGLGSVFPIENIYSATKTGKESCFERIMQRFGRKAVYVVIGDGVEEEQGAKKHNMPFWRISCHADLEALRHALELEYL
Target sequence (Q15475 whole entry, looked up): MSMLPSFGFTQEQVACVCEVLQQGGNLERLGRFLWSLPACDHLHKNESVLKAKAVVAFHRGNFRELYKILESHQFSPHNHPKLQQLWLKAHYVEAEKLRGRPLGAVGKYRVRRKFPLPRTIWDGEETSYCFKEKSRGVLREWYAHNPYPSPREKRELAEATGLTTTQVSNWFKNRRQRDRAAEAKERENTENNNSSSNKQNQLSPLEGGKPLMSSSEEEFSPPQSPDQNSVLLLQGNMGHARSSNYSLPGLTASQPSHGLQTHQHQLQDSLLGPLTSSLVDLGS
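AlphaScreen luminescence read after one hour at 37 °C in darkness. Pin-transferred compounds met GST-Six1 and His-Eya2 protein (5X stock 250 nM/500 nM) plus glutathione donor and Ni-chelate acceptor beads (5X, 50 ug/mL).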
HP1b chromo inh: inhibitors of HP1-beta chromodomain binding to methylated histone tails | P83916 | AlphaScreen HP1-beta / biotin-H3K9me3 peptide binding | Potency, µM (series often up to 114 µM), for the others: at the highest dose activity change, negative = inhibition, actives largely listed as inhibitors | hit rate 0.56% among 390,000 | AID 540317; note: potency is the fitted concentration of half-maximal effect; nearly all actives have a fitted effect of over 70% in size
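Compound inhibition of the preformed complex between 50 nM HP1-beta and 50 nM biotinylated H3K9me3 peptide was read by AlphaScreen. Buffer was PBS pH 7.4 with 0.01% Tween-20. Incubations ran 30 min at room temperature, with 10 ug/mL donor/acceptor beads.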
Numbers without * were called inactive; ? = inconclusive; . = no result given; [ ] = remark or other dose. The list is not random: actives were taken first. Their share in the collection is about 5.3%. Unless noted, calls come from the whole dose curve; as a rule, active = well fitted inhibition curve with a large enough effect; inconclusive = small, poorly fitted or top-dose-only effect; inactive = no such curve, though single readings can be large or run the other way.

SMILES | TDP1 block | JMJD2A Tudor | BAZ2B block | CtBP-E1A blk | Six1-Eya2 blk | HP1b chromo inh
COc1ccc2c(c1)c(=O)c(S(=O)(=O)c1ccc(Cl)cc1)cn2Cc1cc(C)ccc1C | 3.8% | -2.6% | -4.0% | . | . | 33.1%
C#CCOc1ccc(/C=C2/C(=O)ON=C2C)cc1Br | . | -9.1% | -5.4% | 3.8 | -3.0 | 7.9%
Cc1ccc(-n2c(-c3nn(C)cc3Cl)n[nH]c2=S)cc1 | -5.3% | 8.91µM* | 2.3% | 3.0 | 2.2 | 26.6%
COc1ccc(CN2CCN(c3ncccn3)CC2)c(OC)c1 | -2.2% | ? | -5.2% | 3.6 | -0.9 | ?
COc1ccc(-n2c(-c3cnccn3)n[nH]c2=S)cc1 | 2.0% | 8.91µM* | ? | 0.7 | -0.1 | 15.5%
CCSc1nnc(NC(=O)c2cccnc2Cl)s1 | 0.0% | 7.6%[57.1 µM] | -12.4% | -6.6 | 2.1 | 38.9%
[O-]C(=C(C(=S)Nc1cccc2ccccc12)[n+]1cccc(CO)c1)c1ccc(Cl)s1 | . | -48.6% | . | 3.0 | -11.1 | -38.0%
Cc1ccc(NC2=CC(=O)C(=O)c3ccccc32)c(C)c1 | -0.2%[56.1 µM] | -14.2% | ? | . | 0.6 | 17.5%
CCn1c(=O)c(C(=O)CN2c3ccccc3CC2C)c(N)n(Cc2ccccc2)c1=O (stereo unspecified) | 7.9% | ? | 35.5µM* | 0.5 | 2.5 | ?
O=C1OC(c2ccccc2)=C/C1=C/c1cccs1 | 3.6% | ? | 10µM* | 3.4 | ? | -7.8%
O=C(CCCCn1cnc2c(=S)nc[nH]c21)Nc1ccc(C(=O)O)c(O)c1 | . | 2.82µM* | . | -19.8 | -26.4 | 70.8µM*
Nc1nc2ccc([N+](=O)[O-])c(N)c2s1 | 7.9% | -29.9% | -34.9% | -71.7* | ? | -9.3%
O=c1[nH]c(-c2ccccn2)nc(C(F)(F)F)c1Br | 8.1% | 17.8µM* | 28.2µM* | -83.4* | -75.6* | 1.5%
Cc1ccc(-n2nc(C(=O)N3CCN(c4cc(Cl)ccc4C)CC3)c(=O)n(C)c2=O)cc1 | 6.5% | ? | -1.1% | . | . | 37.2%[57 µM]
Nc1nc(SCC(=O)c2ccc(Oc3ccccc3)cc2)n[nH]1 | 11.3% | 35.5µM* | -1.5% | -3.8 | -1.2 | ?
Cc1ccc(-n2ncc(C(=O)N3CCN(Cc4ccccc4)CC3)c2C2CCN(C(=O)OC(C)(C)C)CC2)c(C)c1 | 7.4% | -22.0% | -1.8%[57.1 µM] | . | . | 23.5%
CC1CCC(N2CCN(C(=O)c3ccccc3F)CC2)CC1 (stereo unspecified) | . | 28.2µM* | 79.4µM* | . | 4.4 | ?
CC1(C)Cc2c(C#N)c(N3CCN(C(=O)c4ccco4)CC3)nc(-c3ccco3)c2CS1 | 0.0% | 50.1µM* | 20µM* | -2.3 | -12.5 | -32.1%
O=C1C(Br)=Cc2cccc3cccc1c23 | . | ? | 25.1µM* | -5.1 | ? | -37.1%
CC(=O)N1CCC2(CC1)OC(=O)C(C)=C2C(=O)Nc1cccc(Cl)c1C | -6.2% | -16.5% | -5.6% | . | . | 37.9%
Cc1ncc(N=Nc2ccc(F)cc2)c(-c2ccc(Cl)cc2)n1 | 2.8% | -24.5% | -27.8% | -4.2 | -11.0 | -7.2%
O=C(O)c1ccccc1N/N=C/c1cc(Br)cc(Br)c1O | 9.6% | ? | 44.7µM* | -0.7 | 12.6 | -24.3%
O=S(=O)(c1ccc(Cl)cc1)c1cnc2ccccc2n1 | 0.0% | -29.2% | -16.7% | -12.3 | -18.0 | 28.0%
C=CCn1c(Cc2ccccc2)n[nH]c1=S | 2.6% | 3.55µM* | -4.6% | -0.2 | 3.9 | 23.4%
CN1CCN(c2ncc3c(n2)CCN(Cc2ccccc2Cl)C3)CC1 | -1.2% | 79.4µM* | ? | . | . | -10.4%
SMILES | TDP1 block | JMJD2A Tudor | BAZ2B block | CtBP-E1A blk | Six1-Eya2 blk | HP1b chromo inh
c1ccc(CN2CCN(CCOCCOc3cccc4ccccc34)CC2)cc1 | -7.6% | 1.78µM* | 22.4µM* | -13.5 | -3.6 | 20µM*
Fc1ccc(NC(=S)NN=C2CCCCCC2)cc1 | 1.9% | 56.2µM* | ? | -10.5 | -4.1 | -24.2%
Cn1c(=O)c2cccnc2c(=O)n1C | . | . | . | 0.6 | -0.7 | .
O=C(Cc1csc2nc(-c3ccc(F)cc3)cn12)NCc1ccccc1 | 3.0% | -6.1% | -21.7% | . | . | 20.8%[57 µM]
Cc1nn(C)c2c1c(C(F)(F)F)cc(=O)n2CC(=O)Nc1ccc(F)cc1F | 5.8% | -4.7% | -1.7% | . | . | -11.0%
Nc1c(C(=O)Nc2ccccc2Br)sc2nc(-c3cccs3)ccc12 | . | 5.2% | 1.6% | . | . | 37.6%
Cc1cc(C)n(CCc2nc3c4ccccc4nc(N4CCN(c5cccc(C)c5C)CC4)n3n2)n1 | 5.9% | -9.1% | 0.6% | . | . | 33.7%
CCCCc1nn2c(=O)cc(COC(=O)c3ccccc3NC(=O)c3cccs3)nc2s1 | 3.8% | -3.0% | 3.6% | . | . | 46.5%
Cc1ccc(-n2ncc3c2CC(C)(C)CC3NC(=O)CCc2ccncc2)cc1 (stereo unspecified) | 22.4µM* | -8.3% | -4.9% | -6.7 | 3.6 | 42.1%
COc1ccc(N2CCN(c3ccc4nnc(CCC(=O)Nc5ccc(C)cc5)n4n3)CC2)cc1 | . | ? | 44.7µM* | 0.3 | -0.3 | ?
O=C(Cn1nc(-c2ccccc2)c2c(c1=O)CCCC2)Nc1ccc(F)c(Cl)c1 | 7.0% | -25.2% | 15.7% | . | . | 48.3%
CCCNC(=O)c1ccc2c(=O)c(O)c(-c3ccsc3)[nH]c2c1 | -3.5% | -2.8% | -36.2% | -76.1* | ? | 53.7%
CC1CCN(S(=O)(=O)c2cccc3cccnc23)CC1 | . | -11.3% | 9.1% | 0.0 | 0.2 | 13.5%
Nn1c(Cc2ccccc2)n[nH]c1=S | -2.8% | 10µM* | -20.0% | 7.1 | 3.7 | 22.2%
CC(NCc1ccc2c(c1)n(C)c(=O)n2C)c1ccccc1 (stereo unspecified) | 7.0% | -29.2% | -4.2% | . | . | 5.3%
N#C/C(=C\c1ccc(-c2ccc(Cl)c(C(=O)O)c2)o1)c1nc2ccccc2[nH]1 | . | ? | 50.1µM* | . | . | 7.2%
CC(C)CNC(=O)c1coc(=O)c(Br)c1 | 0.0% | -8.4% | 8.0% | -10.9 | -1.0 | 26.0%
O=C(/C=C1\NC2(CCCC2)Cc2ccccc21)N1CCOCC1 | 3.1% | 50.1µM* | ? | -7.5 | -2.3 | -16.8%
NNc1nc(Nc2ccccc2)nc(Nc2ccccc2)n1 | -2.5% | -29.2% | 22.4µM* | -9.1 | -18.6 | 39.5%
O=C1Nc2ccccc2SC1=Cc1ccccc1 | . | . | . | 0.0 | 0.5 | .
COc1cc(/C=C2\SC(=Nc3ccc(Cl)c(C(=O)O)c3)NC2=O)c(Br)c(Br)c1O | 8.91µM* | 79.4µM* | 44.7µM* | ? | ? | ?
Cc1ccccc1-n1c(-c2ccc(=O)[nH]n2)n[nH]c1=S | . | ? | ? | 3.2 | -2.5 | -2.0%
